# Measurements from PubChem BioAssay AID1347120 (National Center for Advancing Translational Sciences (NCATS), 2019).
# Out of some 390,000 compounds screened, about 930 (0.24%) were called active. Not shown: some 5% with an inconclusive outcome. The full list was thinned out, with actives kept by preference. A number with no mark means an inactive call. Calls follow the shape of the dose curve; as a rule, active = well fitted activation curve with a large enough effect; inconclusive = small, poorly fitted or top-dose-only effect; inactive = no such curve, though single readings can be large or run the other way.
# Experiment: qHTS for Suppressors of FUS Proteinopathy: Primary screen using FUS-linked yeast assay; also: nearly all actives have a fitted effect of over 55% in size;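 as to growth rescue (activation): plate controls were DMSO vehicle for no effect and reference control for full effect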
# Details: S. cerevisiae FUS-expressing, OD600, 24 h; Potency: growth rescue; series mostly up to 76.6 µM; growth rescue (activation): at the top concentration
# Description: Several widespread neurodegenerative diseases, including Alzheimer disease, Huntington disease, Frontotemporal Lobar Degeneration (FTLD) and Amyotrophic Lateral Sclerosis (ALS), share a common pathological feature, namely accumulation of specific protein aggregates in diseased tissue. These diseases which is associated with protein misfolding (proteinopathies) have become increasingly problematic as the population ages and life expectancies are extended. Most proteinopathies are currently incurable, a situation confounded by the fact that the basis of neurodegeneration is generally poorly understood. There exists urgent and significant need to find therapeutics that can inhibit the toxicity associated with protein aggregation. A novel approach to understand the underlying mechanisms of neurodegenerative diseases has recently emerged in which the disease conditions are modeled in the yeast (Saccharomyces cerevisiae), a tractable eukaryotic organism with conserved protein quality control mechanisms. Yeast offers quick and reliable genetic manipulations and can be easily tailored to high-throughput screening (HTS).
# For this project, a yeast model of the FUS proteinopathies (a spectrum of neurodegenerative diseases that include ALS and a subtype of FTLD) was generated and employed. The cytoplasmic accumulation of the DNA/RNA-binding protein FUS (also known as TLS) is causative to both familial and sporadic forms of ALS and FTLD. This yeast model recapitulates neuronal pathology by showing severe cytotoxicity associated with cytoplasmic accumulation of FUS aggregates and a specific interaction between FUS and TDP-43, another ALS-associated protein. […] Specifically, the cellular accumulation of misfolded FUS that disrupts RNA homeostasis in both yeast and higher eukaryotes. This model was validated to be suitable for quantitative HTS (qHTS) use for finding genetic or chemical factors that restore growth. […] Identified compounds that inhibits FUS-yeast toxicity is flagged, re-acquired, and validated for further investigation and optimization.
# NIH Chemical Genomics Center [NCGC]
# NIH Molecular Libraries Probe Production Centers Network [MLPCN]
# Assay Submitter (PI): Frank Shewmaker PhD, Uniformed Services University of the Health Sciences
# Compound CP55940 was used as the positive control. Column 1 was treated with CP55940 titration from 92uM (final concentration, 1:2 dilution), while Column 2 was treated with top dose 92uM. Columns 3 and 4 were treated with DMSO only as negative control to assess background and noise signal.
# Four hundred fifty microliter of cultured yeast (in 20mL rich medium) provided by Dr. Shewmaker lab was incubated at 30C at 99% humidity for 3hr. The culture was then spun down at 4000rpm for 5min and the cell pellet was resuspended in 2mL of Sdmin Media + ALU(330) + 2.5% Raffinose. One hundred microliter of the suspension was added to 900uL of water and OD of the solution was obtained. Twenty mL of responding medium (provided by Shewmaker lab) + 2.5% raffinose was added to ensure cell density of 0.1; the solution was incubated overnight. Working cell solution (FUS-yeast in Sdmi + Sdmi + 1X ALU + 2% galactose media) was prepared (final OD at 0.005) and 3uL was dispensed in a 1536-well Aurora high based clear bottom assay plates. Controls and library compounds (at various final concentrations from 40uM to 0.32uM) were added using a 1536-well pin array using the Kalypsys pin-tool. The plates were then incubated for 24hrs in a cell-culture incubator (30C; 99% humidity). Absorbance at 600nm was then read using the PerkinElmer ViewLux plate reader.
# Potency is read from the fitted curve at half-maximal effect.
Structure (SMILES),growth rescue (activation) [%],Potency
Cc1ccc(CN2C(=O)SC(Nc3ccccc3)C2=O)cc1 (stereo not given),-7.07,–
O=C(Nc1cc(C(F)(F)F)ccc1Cl)c1cc2nc(-c3ccc4c(c3)OCO4)cc(C(F)(F)F)n2n1,10.3,–
COc1ccc(OC)c(-c2csc(-c3c(N)c(C(=O)c4ccccc4)n4ccccc34)n2)c1,14.2,–
COC(=O)c1ccc(NC(=O)CCc2c(C)nn(-c3ccc(N4CCCC4)nn3)c2C)cc1,14.5,–
COc1ccc(CCNC(=O)c2ccc3c(c2)sc2nc(-c4ccc(C)cc4)cn23)cc1OC,5.69,–
Fc1ccc(-c2nc(Nc3cccc(Cl)c3)nc3c2COc2ccccc2-3)cc1,-6.76,–
O=C(Nc1ccccc1F)C(c1ccccc1)N1Cc2ccccc2C1=O (stereo not given),4.93,–
C#CCOCCOCCOCCNc1nc(N2CCN(C(=O)CCCCCCCCCCNC(=O)[C@H]([C@@H](C)CC)n3cc(CCCCN=C(N)N)nn3)CC2)nc(N2CCN(C(=O)CCCCCCCCCCNC(=O)[C@H](CO)n3cc(CCCSC)nn3)CC2)n1,–,3.16 µM (active)
Cc1ccc(Cl)cc1NC(=O)CCC(=O)N1CC(C)Sc2ccccc21 (stereo not given),43.6,–
COc1cccc(OCCn2c(-c3ccc(Br)cc3)nc3ccccc3c2=O)c1,-5.51,–
Cc1cccc(Cn2c(SCc3ccc(C(=O)N4CCC(C)CC4)cc3)nc3ccncc32)c1,22.7,–
COc1ccc(Cc2nc3ccc(C(=O)NCc4ccccc4C)cc3o2)cc1,6.51,–
COC(=O)[C@]12C[C@H](CC(=O)NCCc3ccccc3OC)C(=O)N(Cc3ccco3)C1=C[C@H](C(C)C)O[C@@H]2C1CC1,40.9,–
CCN(CC(=O)NC(=O)NCc1ccccc1)Cc1nc2ccccc2c(=O)[nH]1,–,inactive
CC(NC(=O)c1cc(Sc2ccc(F)cc2F)nc2ccccc12)c1ccccc1 (stereo not given),23.4,–
C#CCOCCOCCOCCNc1nc(N2CCN(C(=O)C([C@@H](C)O)n3cc([C@@H](N)CCCCN)nn3)CC2)nc(N2CCN(C(=O)[C@H](CCCCN)n3cc(CN)nn3)CC2)n1 (stereo not given in full),1.02,–
Cc1ccc(Cl)cc1N(C)C(=O)C1CCCN(c2ncnc3onc(-c4ccc(F)cc4)c23)C1 (stereo not given),5.26,–
COCCCNc1ccn2nc(-c3ccc(CC(C)C)cc3)cc2n1,–,25.1 µM (active)
CN(Cc1ccccc1)C(=O)CCS(=O)(=O)c1cc(Br)cc2c1N(C(=O)C1CC1)CC2,43.2,–
Cc1ccc(Nc2ccc3cc(S(=O)(=O)N4CCCCC4)ccc3n2)cc1F,-5.75,–

Structure (SMILES),growth rescue (activation) [%],Potency
CCOc1ccc(C2CC(=O)c3c([nH]c(C(=O)OCc4ccccc4)c3C)C2)cc1 (stereo not given),1.74,–
CCN(CCCNC(=O)c1cc(Nc2ccc(OC)cc2)nc2ccccc12)c1cccc(C)c1,2.94,–
C#CCOCCOCCOCCNc1nc(N2CCN(C(=O)[C@H](CCC(=O)O)n3cc(C(N)CO)nn3)CC2)nc(N2CCN(C(=O)[C@H](Cc3ccc(O)cc3)n3cc(C(N)[C@H](C)CC)nn3)CC2)n1 (stereo not given in full),11.9,–
COC(=O)[C@@]12CCCCC=C1N(CCc1ccc(Cl)cc1)C(=O)[C@H]2CC(=O)NCc1ccc(OC)c(OC)c1,39.4,–
COc1ccc(OCCCn2c(C)nc3cc(C)c(C)cc32)cc1,25.3,–
Cc1ccc(-n2ncc(C(=O)N(C)Cc3ccccc3)c2-n2cccc2)cc1,37.3,–
CCOc1cc(C2C(C(=O)c3ccco3)=C(O)C(=O)N2Cc2ccccc2)ccc1O (stereo not given),11,–
CCN(CC)C(=O)CSc1nc2ccsc2c(=O)n1Cc1ccccc1Cl,14,–
Cc1c(C(=O)N2CCCC2)oc2c1-c1nn(CC(=O)NCc3ccc(OC(C)C)cc3)cc1CC2,31.1,–
CC(C)c1ccc(S(=O)(=O)Nc2ccc(O)c(Sc3nc4ccccc4s3)c2)cc1,30.6,–
CCC(C(=O)Nc1cccc(-c2nc3cccnc3s2)c1C)c1ccccc1 (stereo not given),-6.93,–
Cc1c(Cl)cccc1NC(=O)C(=O)NCCc1csc2nc(-c3ccccc3F)nn12,22.4,–
COc1ccc(-c2onc(C)c2C)cc1S(=O)(=O)NCCc1ccccc1,10.1,–
Cc1cc(/C=N/NC(N)=O)c(C)n1C1CCCCC1,–,22.4 µM (active)
CC(=O)N1CCCc2cc(S(=O)(=O)N3CCC(C(=O)NCc4ccc(F)cc4)CC3)ccc21,2.3,–
COc1ccccc1CNC(=O)Cn1nc(C)c2nn(-c3ccc(Cl)cc3)c(C)c2c1=O,43.3,–
CCOc1ccc(Nc2c(S(=O)(=O)c3ccccc3)cnc3ccccc23)cc1,43.5,–
CCN(CC)c1nn2c(=O)c(C(=O)NCCc3ccccc3)cnc2s1,17.5,–
CCC(=O)N1CCc2cc(Br)cc(S(=O)(=O)CCC(=O)N3CCN(c4ccc(F)cc4)CC3)c21,1.9,–
Cc1cc(C(=O)Nc2cccc(C(F)(F)F)c2)c2c(C)nn(-c3cccc(F)c3)c2n1,15.4,–
